Test results reported in PubChem BioAssay.
Active and inactive are the calls of the source.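 The calls were made as follows, unless noted: active = viability at or below 10% of carrier control in both of two separate runs; inconclusive = viability at or below 10% in only one of the two runs; inactive = the rest.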

Tests used:
[1] = Her2 expression decrease, cell viability multiplex – SKBR3 breast tumor cells, AlphaScreen, ATP viability, primary screen (AID 461;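 active = Her2 level under about 52% in both replicate screens, with viability over 70% of control, limit read from the data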;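 as to Her2 level: lower value means less Her2 protein in the cells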;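 as to viability: percent of carrier control wells set as 100% viability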); conditions: SKBR3 Her2 protein level, 18-24 h, measured here: SKBR3 viability, ATP luminescence, at 10 µM
[2] = biological target: Receptor tyrosine-protein kinase erbB-2 (Homo sapiens) (UniProt P04626); experiment: as above; conditions: 18-24 h, at 10 µM, stronger effect = lower value
Sequence of Receptor tyrosine-protein kinase erbB-2 (Homo sapiens) (P04626 whole entry, looked up): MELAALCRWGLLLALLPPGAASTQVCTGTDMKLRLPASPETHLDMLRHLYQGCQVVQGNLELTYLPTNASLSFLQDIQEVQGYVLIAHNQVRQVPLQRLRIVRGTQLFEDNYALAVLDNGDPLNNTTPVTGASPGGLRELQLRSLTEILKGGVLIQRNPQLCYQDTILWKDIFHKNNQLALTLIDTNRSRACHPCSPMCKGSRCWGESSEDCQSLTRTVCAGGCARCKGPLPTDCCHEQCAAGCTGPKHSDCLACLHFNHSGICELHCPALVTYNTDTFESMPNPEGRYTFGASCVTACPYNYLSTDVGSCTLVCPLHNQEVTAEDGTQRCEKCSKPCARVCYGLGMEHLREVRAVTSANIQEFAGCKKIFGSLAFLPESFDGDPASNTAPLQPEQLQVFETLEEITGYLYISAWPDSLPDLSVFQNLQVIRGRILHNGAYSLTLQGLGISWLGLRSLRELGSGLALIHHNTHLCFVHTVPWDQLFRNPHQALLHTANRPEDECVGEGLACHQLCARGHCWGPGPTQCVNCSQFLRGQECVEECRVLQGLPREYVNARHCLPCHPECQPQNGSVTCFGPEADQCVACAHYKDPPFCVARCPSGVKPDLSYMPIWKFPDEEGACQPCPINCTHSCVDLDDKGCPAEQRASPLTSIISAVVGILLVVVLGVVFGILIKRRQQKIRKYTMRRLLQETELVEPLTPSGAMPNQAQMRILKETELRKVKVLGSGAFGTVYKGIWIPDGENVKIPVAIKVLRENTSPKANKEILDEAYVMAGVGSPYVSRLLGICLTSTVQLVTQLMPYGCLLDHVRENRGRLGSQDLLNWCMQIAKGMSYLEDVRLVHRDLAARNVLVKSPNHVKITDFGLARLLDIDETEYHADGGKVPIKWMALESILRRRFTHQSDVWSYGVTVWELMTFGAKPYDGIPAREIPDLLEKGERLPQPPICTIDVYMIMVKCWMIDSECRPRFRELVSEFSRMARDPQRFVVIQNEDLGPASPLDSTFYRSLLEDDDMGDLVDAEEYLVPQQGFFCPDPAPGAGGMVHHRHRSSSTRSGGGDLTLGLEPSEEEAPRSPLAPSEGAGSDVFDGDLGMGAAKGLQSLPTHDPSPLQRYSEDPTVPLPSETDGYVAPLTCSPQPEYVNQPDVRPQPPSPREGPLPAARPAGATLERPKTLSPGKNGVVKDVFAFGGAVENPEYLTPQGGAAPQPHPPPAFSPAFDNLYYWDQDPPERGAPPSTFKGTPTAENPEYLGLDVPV

[3] = reduced viability of SK-BR-3 breast cancer cells – cell-based, 24 h, human, pilot screen (AID 572); conditions: SK-BR-3 viability, CellTiter-Glo luminescence, at 10 µM, stronger effect = lower value;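 also: compound exposure lasted between 18 and 24 h rather than exactly 24 h; 100% = carrier-treated control wells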
[4] = H69AR cell proliferation blockers – human, duplicate replicates, primary screen (AID 580;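 active = viability at or under a set limit in both replicates, limit being median viability minus 3 SD, cut at about 48% in these data, passing the limit was not always enough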;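 also: 100% = mean luminescence of untreated wells and 0% = no signal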); conditions: H69AR lung tumor cells viability, ATP luminescence, 72 h; at 10 µM; stronger effect = lower value
[5] = MRP1 drug-resistance reversers in H69AR cells – cell-based, doxorubicin co-treatment, pilot screen (AID 601;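 active = viability loss from added drug above about 55%, and viability with drug at most 40%, in both replicates, limit read from the data, passing the limit was not always enough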); conditions: CellTiter-Glo, 72 h, at 10 µM; for differential viability (reversal): stronger effect = higher value
[6] = yeast transport mutant growth inhibition pilot in 384-well plates, post-Golgi transport modulator project (AID 636; in the data active = inhibition above about 31%); conditions: absorbance 615 nm, about 18 h, stronger effect = higher value
[7] = growth suppression of yeast trafficking mutant, preliminary HTS, modulators of trafficking downstream of Golgi apparatus project, 1536-format plate, OD 615 nm (AID 637; in the data active = inhibition above about 30%); conditions: yeast transport mutant growth, absorbance 615 nm, 18 h; stronger effect = higher value
[8] = H69AR cells + 2 uM doxorubicin, measured here: viability with 2 uM doxorubicin, stronger effect = lower value
[9] = H69AR cells, compound alone cytotoxicity

| SMILES | viability [1] [%] | Her2 level [2] | viability [3] | viability [4] | differential viability (reversal) ([5]; H69AR cells + 2 uM doxorubicin) | viability [5, 8] [%] | viability [5, 9] [%] | inhibition [6] | inhibition [7] |
| --- | --- | --- | --- | --- | --- | --- | --- | --- | --- |
| COc1ccccc1NC(=O)Cn1nnc(-c2ccccc2NC(=O)c2ccco2)n1 | 91.5 | 72.5% (inactive) | 91.5% (inactive) | 6.73% (active) | -4.18% (inactive) | 10.9 | 6.73 | -5.41% (inactive) | 0.66% (inactive) |
| CCOC(=O)/C=C(\C)Sc1cc(=O)oc2ccccc12 | 94.5 | 47.5% (active) | 94.5% (inactive) | 6.09% (active) | 2.37% (inactive) | 3.73 | 6.09 | -0.92% (inactive) | 1.45% (inactive) |
| CC(C)Cn1c(N)c(C(=O)NCc2cccs2)c2nc3ccccc3nc21 | 77 | 101% (inactive) | 77% (inactive) | 12% (active) | -5.04% (inactive) | 17.1 | 12 | 24.3% (inactive) | 12.1% (inactive) |
| N#C/C(=C(/O)COC(=O)CCC1CCCCC1)c1nc2ccccc2[nH]1 | 126 | 31% (active) | 126% (inactive) | 38.1% (active) | -9.79% (inactive) | 47.9 | 38.1 | -4.8% (inactive) | 2.3% (inactive) |
| Cc1ccc2c(c1)-c1c(cnn1CC(=O)Nc1ccccc1N1CCN(C)CC1)CO2 | 93.5 | 84% (inactive) | 93.5% (inactive) | 85.2% (inactive) | 4.26% (inactive) | 80.9 | 85.2 | -1.2% (inactive) | -3.28% (inactive) |
| Oc1c(Cl)cc(Cl)c2c1NCCC2 | 71.5 | 65% (inactive) | 71.5% (inactive) | 68.8% (inactive) | -11.9% (inactive) | 80.7 | 68.8 | -2.63% (inactive) | -2.7% (inactive) |
| CSc1nc(N2CCOCC2)c2c(c1C#N)CCCCC2 | 112 | 96% (inactive) | 112% (inactive) | 86.8% (inactive) | 12.9% (inactive) | 73.9 | 86.8 | 0.79% (inactive) | 17.9% (inactive) |
| Oc1ccc(N2CCN(C(c3ccncc3)c3nnnn3C3CCCC3)CC2)cc1 (stereo unspecified) | 76 | 82.5% (inactive) | 76% (inactive) | 91.9% (inactive) | 4.33% (inactive) | 87.6 | 91.9 | -5.2% (inactive) | 2.58% (inactive) |
| CCC1CCc2c(sc3ncnc(N4CCOCC4)c23)C1 (stereo unspecified) | 89.5 | 87% (inactive) | 89.5% (inactive) | 89.3% (inactive) | -14.3% (inactive) | 104 | 89.3 | -5.14% (inactive) | -0.16% (inactive) |
| O=c1c2ccccc2nc(SCc2nnc(-c3ccccc3Br)o2)n1-c1ccccc1 | 77 | 95.5% (inactive) | 77% (inactive) | 84.2% (inactive) | -3.29% (inactive) | 87.5 | 84.2 | -0.27% (inactive) | 3.77% (inactive) |
| Nc1nc(N2CCN(C/C=C/c3ccccc3)CC2)nc2ccccc12 | 80.5 | 98.5% (inactive) | 80.5% (inactive) | 92% (inactive) | 5.93% (inactive) | 86.1 | 92 | -5.07% (inactive) | -2.13% (inactive) |
| CCOC(=O)c1cc(-c2ccc3c(c2)OCO3)nc2onc(C)c12 | 110 | 89.5% (inactive) | 110% (inactive) | 67.2% (inactive) | -3.71% (inactive) | 70.9 | 67.2 | -4.93% (inactive) | 2.9% (inactive) |
| COc1ccc(-c2nc(N)nc(C)c2Oc2ccccc2Br)c(O)c1 | 96 | 74% (inactive) | 96% (inactive) | 5.08% (active) | -12.7% (inactive) | 17.8 | 5.08 | -4.34% (inactive) | 57.6% (active) |
| COC(=O)c1ccc2c(=O)n(Cc3ccco3)c(SCC(=O)Nc3ccc(C)c(Cl)c3)nc2c1 | 77.5 | 59.5% (inactive) | 77.5% (inactive) | 8.06% (active) | -2.23% (inactive) | 10.3 | 8.06 | -1.71% (inactive) | -2.7% (inactive) |
| O=C(CC(=O)c1cc(Cl)ccc1O)c1ccccc1 | 131 | 89% (inactive) | 131% (inactive) | 11.4% (active) | -9.6% (inactive) | 21 | 11.4 | 94.7% (active) | 61.3% (active) |
| CCn1c(SCc2nc(-c3cccs3)no2)nnc1-c1c[nH]c2ccccc12 | 99 | 65.5% (inactive) | 99% (inactive) | 78.8% (inactive) | 4.39% (inactive) | 74.4 | 78.8 | -5.26% (inactive) | -5.67% (inactive) |
| CCOC(=O)c1ccccc1NC(=O)c1c(O)c2ccccc2n(CC)c1=O | 89 | 90% (inactive) | 89% (inactive) | 71.3% (inactive) | -11.1% (inactive) | 82.3 | 71.3 | -6.85% (inactive) | 0.16% (inactive) |

| SMILES | viability [1] [%] | Her2 level [2] | viability [3] | viability [4] | differential viability (reversal) ([5]; H69AR cells + 2 uM doxorubicin) | viability [5, 8] [%] | viability [5, 9] [%] | inhibition [6] | inhibition [7] |
| --- | --- | --- | --- | --- | --- | --- | --- | --- | --- |
| COc1ccc(-c2cc3c(=O)n(CC(=O)NC4CCN(Cc5ccccc5)CC4)ncn3n2)cc1 | 75 | 103% (inactive) | 75% (inactive) | 74.2% (inactive) | -0.715% (inactive) | 75 | 74.2 | -5.66% (inactive) | -0.83% (inactive) |
| COc1cccc(-c2nnc3sc(C4CCCCC4)nn23)c1 | 83 | 53.5% (active) | 83% (inactive) | 63.4% (inactive) | 29.9% (inactive) | 33.5 | 63.4 | -1.58% (inactive) | 11% (inactive) |
| Cc1nc2cc(N3CCCCC3)c(NC(=O)c3cccnc3)cc2c(=O)n1Cc1ccccc1 | 64 | 67.5% (inactive) | 64% (inactive) | 28.9% (active) | 6.91% (inactive) | 22 | 28.9 | 2.11% (inactive) | -8.33% (inactive) |
| COc1ccc(Cn2nnnc2C(c2cccnc2)N2CCN(c3ccc(O)cc3)CC2)cc1 (stereo unspecified) | 99.5 | 89.5% (inactive) | 99.5% (inactive) | 82.5% (inactive) | -10.7% (inactive) | 93.2 | 82.5 | -6.4% (inactive) | 4.19% (inactive) |
| CCc1ccc2oc(-c3cc(N)ccc3Cl)nc2c1 | 102 | 87.5% (inactive) | 102% (inactive) | 77.2% (inactive) | -12.2% (inactive) | 89.4 | 77.2 | -0.54% (inactive) | -4% (inactive) |
| Nc1nonc1C(=O)NCCNCc1cc(Br)ccc1OCc1ccccc1F | 97.5 | 78.5% (inactive) | 97.5% (inactive) | 66.8% (inactive) | -1.58% (inactive) | 68.4 | 66.8 | -5.87% (inactive) | -6.13% (inactive) |
| COc1cc(C(=O)Nc2nc(-c3cccs3)cs2)cc(OC)c1OC | 86 | 82% (inactive) | 86% (inactive) | 22.9% (active) | -14.2% (inactive) | 37.2 | 22.9 | 1.51% (inactive) | 23.6% (inactive) |
| Cc1ccc(O)c(-c2cc3ccccc3[nH]2)c1 | 105 | 87% (inactive) | 105% (inactive) | 70.2% (inactive) | 11.1% (inactive) | 59.2 | 70.2 | -8.92% (inactive) | 0.33% (inactive) |
| Oc1ccccc1-c1cc(C(F)(F)C(F)F)[nH]n1 | 97 | 93% (inactive) | 97% (inactive) | 98.3% (inactive) | 11.3% (inactive) | 87.1 | 98.3 | -2.69% (inactive) | 2.83% (inactive) |
| Clc1ccc(Cl)c(-c2nn3c(COc4ccccc4)nnc3s2)c1 | 96 | 69% (inactive) | 96% (inactive) | 72.9% (inactive) | 1.02% (inactive) | 71.9 | 72.9 | -5.07% (inactive) | 5.32% (inactive) |
| CN(C)CC(O)COc1ccc(-c2ccc(C#N)cc2)cc1 (stereo unspecified) | 79.5 | 109% (inactive) | 79.5% (inactive) | 96% (inactive) | 14.3% (inactive) | 81.8 | 96 | 0.27% (inactive) | -6.61% (inactive) |
| CN1CCc2nc(SCCOc3ccccc3)c(C#N)cc2C1 | 150 | 25% (active) | 150% (inactive) | 84.8% (inactive) | -13.7% (inactive) | 98.5 | 84.8 | -1.69% (inactive) | 0.67% (inactive) |
| CCCOc1ccccc1C1CC(=O)Nc2cc3c(cc21)OCCO3 (stereo unspecified) | 84 | 67% (inactive) | 84% (inactive) | 34.3% (active) | -39.2% (inactive) | 73.5 | 34.3 | -4.93% (inactive) | -2.3% (inactive) |
| Cn1c(-c2ccc(C(C)(C)C)cc2)n[nH]c1=S | 106 | 106% (inactive) | 106% (inactive) | 82.1% (inactive) | 1.74% (inactive) | 80.4 | 82.1 | -4.68% (inactive) | -2.13% (inactive) |
| Cc1cc(O)c(-c2cc(C(=O)Nc3ccc(S(=O)(=O)N4CCOCC4)cc3)[nH]n2)cc1C | 120 | 41% (active) | 120% (inactive) | 37.6% (active) | -21.6% (inactive) | 59.2 | 37.6 | -5.14% (inactive) | -5.08% (inactive) |
| COc1cc2c(N3CCOCC3)cc(O)c(CC(=O)Nc3ccccc3)c2cc1OC | 90.5 | 98.5% (inactive) | 90.5% (inactive) | 75.3% (inactive) | -14% (inactive) | 89.3 | 75.3 | -5.32% (inactive) | -6.89% (inactive) |
| NC(=O)c1cc(-c2ccccc2)nc(N2CCOCC2)n1 | 102 | 69.5% (inactive) | 102% (inactive) | 84.4% (inactive) | 12.1% (inactive) | 72.3 | 84.4 | -2.97% (inactive) | -6.35% (inactive) |
